# Reference: the supplement of paper PMC11732987, “Enantioselective OTUD7B fragment discovery through chemoproteomics screening and high-throughput optimisation” (Communications Chemistry, 2025)
# Compound: COc1cccc(CN(C)C(=O)CCl)c1
# Test: log2 ratio of Biotin-Ahx-Ub-VS probe labelling (compound/DMSO); higher = less target engagement, active = hit call of the paper (q ≤ 0.05, log2 ratio ≤ -1)
# Conditions: compound concentration: 50uM; treatment time: 3 h
# Method: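 Round 2 competitive ABPP in HEK293T lysate. Compounds were tested at 50 and 200 µM for 3 h, followed by Biotin-Ahx-Ub-VS enrichment and diaPASEF LC-MS/MS. Values are the average log2 ratio (compound/DMSO) from an unpaired t-test (n=3 treated, n=26 DMSO).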
# UniProt Q5VVQ6, sequence (Q5VVQ6 whole entry): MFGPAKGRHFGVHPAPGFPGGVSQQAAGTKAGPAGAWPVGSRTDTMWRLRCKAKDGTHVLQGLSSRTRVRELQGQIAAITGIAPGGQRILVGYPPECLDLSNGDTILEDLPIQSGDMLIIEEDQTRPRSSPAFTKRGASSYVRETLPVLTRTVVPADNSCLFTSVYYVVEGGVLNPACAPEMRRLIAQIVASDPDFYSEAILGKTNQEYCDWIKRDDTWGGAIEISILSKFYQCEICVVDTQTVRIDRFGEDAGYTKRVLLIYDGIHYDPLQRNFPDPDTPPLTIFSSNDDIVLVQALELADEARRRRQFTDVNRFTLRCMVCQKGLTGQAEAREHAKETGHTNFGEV
# UniProt Q01804, sequence (Q01804 whole entry): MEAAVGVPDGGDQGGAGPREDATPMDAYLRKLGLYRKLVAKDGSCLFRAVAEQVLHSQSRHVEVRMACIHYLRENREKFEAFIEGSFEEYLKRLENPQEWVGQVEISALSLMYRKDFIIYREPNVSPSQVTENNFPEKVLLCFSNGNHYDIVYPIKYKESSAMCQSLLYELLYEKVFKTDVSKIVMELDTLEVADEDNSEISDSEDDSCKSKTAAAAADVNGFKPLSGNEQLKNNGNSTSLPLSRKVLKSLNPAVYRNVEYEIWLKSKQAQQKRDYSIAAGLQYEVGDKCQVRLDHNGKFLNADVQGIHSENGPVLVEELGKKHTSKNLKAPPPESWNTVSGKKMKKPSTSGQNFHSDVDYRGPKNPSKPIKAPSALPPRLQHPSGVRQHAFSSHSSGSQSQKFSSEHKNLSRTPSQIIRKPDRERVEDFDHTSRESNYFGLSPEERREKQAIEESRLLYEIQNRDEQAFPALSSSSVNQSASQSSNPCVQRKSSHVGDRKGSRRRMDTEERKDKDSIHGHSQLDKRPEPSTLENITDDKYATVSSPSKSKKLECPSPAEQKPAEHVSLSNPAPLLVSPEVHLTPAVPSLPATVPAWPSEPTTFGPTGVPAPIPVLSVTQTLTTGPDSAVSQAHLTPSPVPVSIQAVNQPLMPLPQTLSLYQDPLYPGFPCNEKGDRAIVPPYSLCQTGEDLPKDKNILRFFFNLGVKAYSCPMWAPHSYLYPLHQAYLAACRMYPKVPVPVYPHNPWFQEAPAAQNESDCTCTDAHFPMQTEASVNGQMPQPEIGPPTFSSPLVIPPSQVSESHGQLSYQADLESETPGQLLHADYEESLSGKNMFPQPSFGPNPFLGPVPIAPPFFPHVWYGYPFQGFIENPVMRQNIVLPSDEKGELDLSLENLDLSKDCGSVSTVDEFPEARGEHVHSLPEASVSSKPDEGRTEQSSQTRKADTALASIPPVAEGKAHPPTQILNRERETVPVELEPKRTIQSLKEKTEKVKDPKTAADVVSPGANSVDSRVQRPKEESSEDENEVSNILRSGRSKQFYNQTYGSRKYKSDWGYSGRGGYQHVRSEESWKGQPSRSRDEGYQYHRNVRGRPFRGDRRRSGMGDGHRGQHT
# UniProt Q86UV5, sequence (Q86UV5 whole entry): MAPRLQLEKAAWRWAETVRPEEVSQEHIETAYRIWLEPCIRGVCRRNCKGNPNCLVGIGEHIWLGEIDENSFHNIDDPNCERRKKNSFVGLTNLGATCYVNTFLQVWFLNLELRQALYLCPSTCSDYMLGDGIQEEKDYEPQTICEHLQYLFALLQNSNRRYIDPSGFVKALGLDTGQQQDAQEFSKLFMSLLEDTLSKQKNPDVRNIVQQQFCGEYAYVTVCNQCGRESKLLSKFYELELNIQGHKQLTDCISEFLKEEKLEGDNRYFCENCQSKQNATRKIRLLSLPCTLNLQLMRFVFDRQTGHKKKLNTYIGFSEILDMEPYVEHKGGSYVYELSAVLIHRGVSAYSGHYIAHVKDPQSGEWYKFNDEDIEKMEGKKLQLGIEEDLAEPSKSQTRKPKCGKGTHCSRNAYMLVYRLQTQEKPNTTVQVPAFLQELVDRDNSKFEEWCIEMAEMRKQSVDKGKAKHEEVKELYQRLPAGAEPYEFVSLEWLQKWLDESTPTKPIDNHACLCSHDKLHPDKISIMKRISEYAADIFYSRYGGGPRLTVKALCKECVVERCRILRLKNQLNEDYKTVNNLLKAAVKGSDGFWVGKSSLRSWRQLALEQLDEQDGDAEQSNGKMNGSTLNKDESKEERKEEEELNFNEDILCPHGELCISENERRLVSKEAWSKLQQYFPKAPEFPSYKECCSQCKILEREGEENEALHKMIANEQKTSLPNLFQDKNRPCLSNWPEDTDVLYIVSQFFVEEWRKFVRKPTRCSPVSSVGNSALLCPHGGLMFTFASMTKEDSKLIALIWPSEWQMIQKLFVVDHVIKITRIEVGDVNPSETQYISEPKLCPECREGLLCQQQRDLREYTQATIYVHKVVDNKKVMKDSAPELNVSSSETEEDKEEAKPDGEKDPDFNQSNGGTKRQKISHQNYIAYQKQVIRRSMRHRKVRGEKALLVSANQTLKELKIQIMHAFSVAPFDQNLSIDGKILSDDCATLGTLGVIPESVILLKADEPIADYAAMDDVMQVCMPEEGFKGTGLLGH
# UniProt O15372, sequence (O15372 whole entry): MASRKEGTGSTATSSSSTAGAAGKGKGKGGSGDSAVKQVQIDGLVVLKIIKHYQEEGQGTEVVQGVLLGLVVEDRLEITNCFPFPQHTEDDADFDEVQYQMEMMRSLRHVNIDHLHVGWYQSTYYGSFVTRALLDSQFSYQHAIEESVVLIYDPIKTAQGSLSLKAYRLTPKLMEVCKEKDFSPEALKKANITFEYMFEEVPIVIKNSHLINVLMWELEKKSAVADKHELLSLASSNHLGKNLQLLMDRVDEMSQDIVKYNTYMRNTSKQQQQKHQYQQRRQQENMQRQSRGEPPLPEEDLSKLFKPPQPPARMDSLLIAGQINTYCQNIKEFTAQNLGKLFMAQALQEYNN
# UniProt Q9Y4E8, sequence (Q9Y4E8 whole entry): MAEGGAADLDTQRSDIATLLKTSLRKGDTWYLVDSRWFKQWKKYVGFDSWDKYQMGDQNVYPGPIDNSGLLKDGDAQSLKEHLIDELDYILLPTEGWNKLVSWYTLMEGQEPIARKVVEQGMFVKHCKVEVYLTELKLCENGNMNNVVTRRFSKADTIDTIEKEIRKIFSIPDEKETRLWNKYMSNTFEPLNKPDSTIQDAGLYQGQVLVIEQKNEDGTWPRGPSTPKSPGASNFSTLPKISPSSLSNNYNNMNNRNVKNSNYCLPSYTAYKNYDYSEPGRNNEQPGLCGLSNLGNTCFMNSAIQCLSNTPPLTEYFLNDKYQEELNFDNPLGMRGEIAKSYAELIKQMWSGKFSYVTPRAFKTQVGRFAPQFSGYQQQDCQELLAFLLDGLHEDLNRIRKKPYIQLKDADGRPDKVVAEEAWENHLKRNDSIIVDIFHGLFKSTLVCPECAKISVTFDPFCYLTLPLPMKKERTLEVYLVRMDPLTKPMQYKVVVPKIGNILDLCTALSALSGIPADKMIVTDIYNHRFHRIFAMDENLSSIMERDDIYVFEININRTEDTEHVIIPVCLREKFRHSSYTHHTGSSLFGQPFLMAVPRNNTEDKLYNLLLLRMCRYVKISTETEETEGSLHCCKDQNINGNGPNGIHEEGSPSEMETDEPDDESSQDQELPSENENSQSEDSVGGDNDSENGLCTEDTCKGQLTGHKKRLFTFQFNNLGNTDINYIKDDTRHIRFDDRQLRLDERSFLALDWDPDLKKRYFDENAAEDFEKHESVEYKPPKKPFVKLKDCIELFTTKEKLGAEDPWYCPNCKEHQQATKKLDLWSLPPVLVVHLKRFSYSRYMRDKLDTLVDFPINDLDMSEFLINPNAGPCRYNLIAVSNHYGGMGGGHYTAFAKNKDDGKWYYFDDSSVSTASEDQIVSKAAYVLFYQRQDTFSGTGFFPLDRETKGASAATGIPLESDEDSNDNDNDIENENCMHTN
# UniProt O00303, sequence (O00303 whole entry): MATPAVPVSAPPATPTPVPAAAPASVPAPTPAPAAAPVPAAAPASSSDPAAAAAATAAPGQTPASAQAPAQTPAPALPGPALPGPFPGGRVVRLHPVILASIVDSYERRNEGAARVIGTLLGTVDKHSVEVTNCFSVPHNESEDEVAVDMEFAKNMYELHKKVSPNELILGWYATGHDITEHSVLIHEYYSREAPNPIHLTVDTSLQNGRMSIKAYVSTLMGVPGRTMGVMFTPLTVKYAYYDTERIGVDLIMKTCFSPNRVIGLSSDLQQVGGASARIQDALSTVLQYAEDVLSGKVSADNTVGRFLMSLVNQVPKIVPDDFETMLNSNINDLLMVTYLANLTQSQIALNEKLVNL
# UniProt Q92905, sequence (Q92905 whole entry, looked up): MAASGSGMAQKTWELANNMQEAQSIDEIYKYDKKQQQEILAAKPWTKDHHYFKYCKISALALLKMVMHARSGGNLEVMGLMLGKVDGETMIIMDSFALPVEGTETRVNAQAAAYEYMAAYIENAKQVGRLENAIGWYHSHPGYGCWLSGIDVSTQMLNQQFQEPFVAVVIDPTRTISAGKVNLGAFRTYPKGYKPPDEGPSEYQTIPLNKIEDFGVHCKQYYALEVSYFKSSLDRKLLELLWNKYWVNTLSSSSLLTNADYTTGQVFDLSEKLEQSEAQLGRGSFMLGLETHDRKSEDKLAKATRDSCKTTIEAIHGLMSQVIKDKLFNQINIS
# UniProt Q8N6M0, sequence (Q8N6M0 whole entry): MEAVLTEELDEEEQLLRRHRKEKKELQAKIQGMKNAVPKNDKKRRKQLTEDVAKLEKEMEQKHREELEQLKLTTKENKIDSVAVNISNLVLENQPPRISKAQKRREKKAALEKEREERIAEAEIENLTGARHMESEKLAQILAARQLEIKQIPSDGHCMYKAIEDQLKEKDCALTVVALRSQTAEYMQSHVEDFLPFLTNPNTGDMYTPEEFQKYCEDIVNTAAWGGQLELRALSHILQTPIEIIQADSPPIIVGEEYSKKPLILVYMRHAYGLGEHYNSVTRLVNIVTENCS
row,Target,log2 ratio of Biotin-Ahx-Ub-VS probe labelling
1,USP54 (UniProt Q70EL1),-2.86 (active)
2,PRPF8 (UniProt Q6P2Q9),0.0579 (inactive)
3,USP48 (UniProt Q86UV5),-0.144 (inactive)
4,VCPIP1 (UniProt Q96JH7),-0.139 (inactive)
5,OTUD4 (UniProt Q01804),-0.113 (inactive)
6,MINDY4 (UniProt Q4G0A6),0.225 (inactive)
7,USP46 (UniProt P62068),-0.277 (inactive)
8,EIF3F (UniProt O00303),-0.14 (inactive)
9,USP8 (UniProt P40818),-0.108 (inactive)
10,ALG13 (UniProt Q9NP73),0.312 (inactive)
11,UniProt O00487,-0.186 (inactive)
12,PSMD7 (UniProt P51665),0.132 (inactive)
13,USP10 (UniProt Q14694),-0.177 (inactive)
14,COPS5 (UniProt Q92905),-0.236 (inactive)
15,OTUD6B (UniProt Q8N6M0),-0.149 (inactive)
16,YOD1 (UniProt Q5VVQ6),0.0405 (inactive)
17,USP15 (UniProt Q9Y4E8),-0.185 (inactive)
18,EIF3H (UniProt O15372),-0.183 (inactive)
19,UCHL1 (UniProt P09936),-0.0521 (inactive)
20,USP25 (UniProt Q9UHP3),-1.88 (active)

# Same assay, conditions: compound concentration: 200uM; treatment time: 3 h
row,Target,log2 ratio of Biotin-Ahx-Ub-VS probe labelling
1,USP54 (UniProt Q70EL1),-2.26 (active)
2,PRPF8 (UniProt Q6P2Q9),0.0324 (inactive)
3,USP48 (UniProt Q86UV5),-0.273 (inactive)
4,VCPIP1 (UniProt Q96JH7),-0.277 (inactive)
5,OTUD4 (UniProt Q01804),-0.21 (inactive)
6,MINDY4 (UniProt Q4G0A6),0.167 (inactive)
7,USP46 (UniProt P62068),-0.261 (inactive)
8,EIF3F (UniProt O00303),-0.0452 (inactive)
9,USP8 (UniProt P40818),-0.0766 (inactive)
10,ALG13 (UniProt Q9NP73),0.0712 (inactive)
11,UniProt O00487,-0.459 (inactive)
12,PSMD7 (UniProt P51665),-0.458 (inactive)
13,USP10 (UniProt Q14694),0.037 (inactive)
14,COPS5 (UniProt Q92905),-0.578 (inactive)
15,OTUD6B (UniProt Q8N6M0),-0.283 (inactive)
16,YOD1 (UniProt Q5VVQ6),-0.24 (inactive)
17,USP15 (UniProt Q9Y4E8),-0.33 (inactive)
18,EIF3H (UniProt O15372),0.043 (inactive)
19,UCHL1 (UniProt P09936),0.0224 (inactive)
20,USP25 (UniProt Q9UHP3),-0.899 (inactive)
